Assay results taken from PubChem BioAssay (NCI).
This is part of a sample that, as a whole, favours compounds with a hit. Of some 83,000 tested, about 20% had one in any assay.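 Single-dose data. Exposure time 48 hours. Values below 10 considered active.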 A number with no mark means an inactive call. Calls of active or inactive are those of the source.

tested on: CCRF-CEM leukemia; experiment: NCI-60 one-dose screen, 48 h (100 = growth as untreated, 0 = no growth, -100 = all killed); details: 10 µM unless noted

| Compound | growth |
| --- | --- |
| NC(CCc1nc2ccccc2c(=O)[nH]1)C(=O)O (stereo not drawn) | 103% |
| CN1CCN(Cc2ccc(NC(=O)c3[nH]ncc3Nc3cc(OC4CCCC4)ncn3)cc2)CC1 | 5.67% (active) |
| COc1ccc(C2=Nn3c(NN)nnc3SC2)cc1 | 95.1% |
| COc1cc2nc(-c3cnc(N(C)C)nc3)nc(NC3CCN(Cc4ccccc4)CC3)c2cc1OC | -31.3% (active) |
| CCN1C(=O)N(c2ccccc2)C2NN=c3s/c(=C4\C(=O)N(C(C)C)c5ccccc54)c(=O)n3C21 (stereo not drawn) | 15.1% |
| CC(C)c1ccc(S(=O)(=O)NC(=O)NC2CCCC2)cc1 | 98% |
| COc1cc2nc(NC3CCC3)nc(NC3CCN(C(C)C)CC3)c2cc1OC | 46.5% |
| COc1ccc(C2C3=C(COC3=O)N(CCO)c3cc4c(cc32)OCCO4)cc1 (stereo not drawn) | 89.3% |
| NC(=O)CSc1nc(-c2ccc(F)cc2)cc(-c2ccco2)n1 | 107% |
| O=C1N=c2ccccc2=C1c1sc(=Nc2ccccc2)n(Nc2ccccc2)c1O | 103% |
| CN1C(=O)N(C)C2(c3ccccc3)n3c(s/c(=C\c4ccccc4)c3=O)=NNC12c1ccccc1 (stereo not drawn) | 92.2% |
| Cn1c(/C=C(\C#N)c2ccccc2)nc2c(N3CCOCC3)nc(Cl)nc21 | 2.94% (active) |
| O=C(CN1C=NC2C(N3CCOCC3)=NC=NC21)c1cccc2ccccc12 (stereo not drawn) | 104% |
| O=c1c2cccc(F)c2sc2c(N3CCNCC3)nc3ccccc3c12 | 13.2% |

tested on: MOLT-4 leukemia; experiment: as above; details: 10 µM unless noted

| Compound | growth |
| --- | --- |
| O=C1/C(=C\c2ccc[nH]2)c2ccccc2N1c1ccccc1 | 102% |
| CC[C@@H](C)[C@H](NC(=O)Cn1cc(CNC(=O)[C@@H](NC(=O)OCc2ccccc2)C(C)C)nn1)C(=O)O | 109% |
| CN1C(=O)N(C)C2C1NN=c1s/c(=C\c3ccc([N+](=O)[O-])cc3)c(=O)n12 (stereo not drawn) | 64.3% |
| CNCCNc1nc2ccccc2c2c(=O)c3cccc(C)c3sc12 | -29.5% (active) |
| CCCCN1CCN(c2ccc3nc(-c4ccc5nc(-c6ccc(C(F)(F)F)cc6)[nH]c5c4)[nH]c3c2)CC1 | -61% (active) |
| CC[C@H](C)[C@@H](C(=O)OC)n1cc(CNC(=O)[C@@H](Cc2ccccc2)NC(=O)OCc2ccccc2)nn1 | 69.1% |
| COc1ccc(C2=C(c3cccc(OC)c3)C(=O)c3ccc(C)nc3C2=O)cc1 | -31.5% (active) |
| CC(C)C[C@H](C(=O)N[C@@H](C)C(N)=O)N1CC=CCN(O)S1(=O)=O | 102% [5 µM] |
| CN1C(=O)N(C)C2Nn3c(s/c(=C\c4ccc(Cl)cc4Cl)c3=O)=NC21 (stereo not drawn) | 64.1% |
| COc1ccc(/C=c2\sc3n(c2=O)NC2C(N=3)N(C)C(=O)N2C)cc1 (stereo not drawn) | 102% |
| COC(=O)c1c2c(c(C)[n+]([O-])c1C)C(=O)C=C(NCc1ccccc1)C2=O | -36.2% (active) |
| N#C/C(=C\c1c(-c2ccccc2)[nH]c2ccccc12)S(=O)(=O)c1ccccc1 | 33.7% |
| CCN1C(=O)N(CC)C2C1NN=c1s/c(=C3\C(=O)N(CC(C)(C)C)c4ccccc43)c(=O)n12 (stereo not drawn) | 16.3% |
| CCCCCCCCCCCCCCn1cc(C2=C(c3coc4ccc(OC)cc34)C(=O)NC2=O)c2ccccc21 | 118% |
| O=c1c(-c2nc3ccccc3[nH]2)cc2ccccc2n1Cc1cn(Cc2ccccc2Cl)nn1 | 32.5% |
| COc1c(B(O)O)cccc1-c1nc2ccc3n[nH]c(F)c3c2c2c1CCCC2 | 37.8% |
| O=C(CSc1nc2ccccc2c(=O)n1-c1ccccc1)Nc1ccc(C(=O)/C=C/c2ccc(Cl)cc2)cc1 | 99.5% |
| Cc1cccc2c(=O)c3c(sc12)c(NCCN)nc1ccccc13 | -59% (active) |
| O=c1cc(-c2ccccc2)oc2cc(OCc3cn(Cc4ccc(F)cc4)nn3)cc(OCc3cn(Cc4ccc(F)cc4)nn3)c12 | 83.2% |
| COc1cc(/C=C2\Oc3cc(OCCCN4CCCC4)ccc3C2=O)cc(OC)c1 | -22.9% (active) |

| Compound | growth |
| --- | --- |
| Nc1no[n+]([O-])c1-c1nnc2c(n1)-c1ccccc1C2=O | 5.49% (active) |
| Cc1nc2ccccc2c(/C=C/c2ccccc2)c1C(=O)/C=C/c1ccc(Cl)cc1 | 5.62% (active) |
| O=C(CN1C=NC2C(N3CCOCC3)=NC=NC21)c1ccc(Br)cc1 (stereo not drawn) | 105% |
| COc1ccc(/C=C/C(=O)c2c(C)nc3ccccc3c2/C=C/c2ccccc2)cc1O | 29.9% |
| NC(CCc1nc2ccccc2c(=O)[nH]1)C(=O)O (stereo not drawn) | 103% |
| CN1CCN(Cc2ccc(NC(=O)c3[nH]ncc3Nc3cc(OC4CCCC4)ncn3)cc2)CC1 | 5.56% (active) |
| COc1ccc(C2=Nn3c(NN)nnc3SC2)cc1 | 83% |
| COc1cc2nc(-c3cnc(N(C)C)nc3)nc(NC3CCN(Cc4ccccc4)CC3)c2cc1OC | -16.5% (active) |
| CCN1C(=O)N(c2ccccc2)C2NN=c3s/c(=C4\C(=O)N(C(C)C)c5ccccc54)c(=O)n3C21 (stereo not drawn) | 20.9% |
| CC(C)c1ccc(S(=O)(=O)NC(=O)NC2CCCC2)cc1 | 94.6% |
| COc1cc2nc(NC3CCC3)nc(NC3CCN(C(C)C)CC3)c2cc1OC | 45.5% |
| COc1ccc(C2C3=C(COC3=O)N(CCO)c3cc4c(cc32)OCCO4)cc1 (stereo not drawn) | 81.9% |
| NC(=O)CSc1nc(-c2ccc(F)cc2)cc(-c2ccco2)n1 | 97.9% |
| Cc1ccc2nc(NC(=O)CSC(=S)N3CCN(c4ccccc4)CC3)sc2c1 | 111% |
| O=C1N=c2ccccc2=C1c1sc(=Nc2ccccc2)n(Nc2ccccc2)c1O | 99.3% |
| CN1C(=O)N(C)C2(c3ccccc3)n3c(s/c(=C\c4ccccc4)c3=O)=NNC12c1ccccc1 (stereo not drawn) | 83% |
| Cn1c(/C=C(\C#N)c2ccccc2)nc2c(N3CCOCC3)nc(Cl)nc21 | -12.4% (active) |
| O=C(CN1C=NC2C(N3CCOCC3)=NC=NC21)c1cccc2ccccc12 (stereo not drawn) | 93.3% |
| O=c1c2cccc(F)c2sc2c(N3CCNCC3)nc3ccccc3c12 | -18.8% (active) |
